In PubChem BioAssay AID493203 (National Center for Advancing Translational Sciences (NCATS), 2011):
Results filed as inconclusive are left out. Calls of active or inactive are those of the source. Calls come from the whole dose curve; as a rule, active = well fitted activation curve with a large enough effect; inconclusive = small, poorly fitted or top-dose-only effect; inactive = flat fitted curve, though single readings scatter.

Assay: qHTS Assay for NPC1 Promoter Activators: Initial hit validation from the primary screen;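 for activity, positive = activation: reporter driven by the mutant form of the NPC1 promoter; % of control where 0% means no effect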
Conditions: Huh7 NPC1 promoter-luciferase reporter, luminescence, 24 h; series mostly up to 46.1 µM; activity, positive = activation: at the top concentration
Summary of the method: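 Huh7 cells stably carrying NPC1 promoter-luciferase, 1500 cells per well in OP-MEM I with 10% FBS; compounds added after 2 hours and incubated 24 hours at 37C. Luminescence read 10 minutes after Amplite luciferase reagent.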
Potency is the fitted concentration of half-maximal effect.

Question: Which “activity, positive = activation” value does the source give for `CCOC(=O)c1cc2sccc2n1CC(=O)N1CCCc2ccccc21` here?
Answer: Its value is -13.7% (inactive).

Question: With `O=C(CCCN1C(=O)C(c2ccccc2)Oc2cccnc21)Nc1ccccc1Cl` (configuration not stated) as the molecule, how does the “activity, positive = activation” value read?
Answer: The value was -11.5% (inactive).

Question: With `CC(=O)[C@@H]1[C@@H](C(=O)c2ccc(C)cc2)[C@]2(C(=O)Nc3ccccc32)[C@H]2C=Cc3cc(F)ccc3N12` as the molecule, how does the “activity, positive = activation” value read?
Answer: Its value is 3.97% (inactive).

Question: With `Cc1ccc2c(c1)sc1nc(=O)n(-c3ccccc3)c(=O)n12` as the molecule, how does the Potency read?
Answer: Its Potency is 705 nM (active).

Question: For `CCN(C(=O)COC(=O)c1ccc(C=O)cc1)c1c(N)n(Cc2ccccc2)c(=O)[nH]c1=O`, which “activity, positive = activation” value is on record?
Answer: The value was -1.43% (inactive).

Question: With `O=C(C[N+]1(CC#Cc2ccccc2)CCCCC1)c1ccccc1` as the molecule, how does the “activity, positive = activation” value read?
Answer: The value was -0.776% (inactive).

Question: With `O=C(C1COc2ccccc2O1)N1CCN(S(=O)(=O)c2ccccc2)CC1` (configuration not stated) as the molecule, how does the “activity, positive = activation” value read?
Answer: Its value is -2.48% (inactive).

Question: For `NCCOc1ccccc1-c1ccccc1`, which “activity, positive = activation” value is on record?
Answer: The value was 0.267% (inactive).

Question: For `COc1ccc(/C=C\C(=O)c2c(O)ccc3c(C)cc(=O)oc23)cc1OC`, which “activity, positive = activation” value is on record?
Answer: Its value is -33.2% (inactive).

Question: For `O=C(CSc1nnc(-c2ccccn2)o1)Nc1ccccc1Cl`, which Potency is on record?
Answer: Its Potency is 1250 nM (active).

Question: Which “activity, positive = activation” value does the source give for `Cc1c(C(O)CN2CCN(Cc3ccc4c(c3)OCO4)CC2)c2ccccc2n1C` (configuration not stated) here?
Answer: Its value is -7.59% (inactive).

Question: With `COc1cccc(NC(=O)CN2C(=O)CSc3ccc(S(=O)(=O)N4CCC(C)CC4)cc32)c1` as the molecule, how does the “activity, positive = activation” value read?
Answer: Its value is -15.8% (inactive).

Question: With `O=C(CSc1nnc(-c2ccccn2)o1)Nc1ccccc1F` as the molecule, how does the Potency read?
Answer: Its Potency is 1120 nM (active).

Question: For `Cn1c(SCc2ccccc2)nnc1-c1cnccn1`, which Potency is on record?
Answer: Its Potency is 15800 nM (active).

Question: Which “activity, positive = activation” value does the source give for `COCCNC(=O)CN1C(=O)NC(c2ccccc2)(c2ccccc2)C1=O` here?
Answer: Its value is 1.47% (inactive).

Question: With `O=CN1CCN(C(=O)c2ccccc2Cl)CC1` as the molecule, how does the “activity, positive = activation” value read?
Answer: The value was 4.57% (inactive).

Question: Which Potency does the source give for `O=C(CSc1nnc(-c2ccc([N+](=O)[O-])cc2)o1)Nc1ccccn1` here?
Answer: Its Potency is 628 nM (active).

Question: Which “activity, positive = activation” value does the source give for `CC1CN(C(=O)c2ccncc2)CC(C)O1` (configuration not stated) here?
Answer: The value was -2.47% (inactive).

Question: For `COc1ccc(NC(=O)CSc2ccc([N+](=O)[O-])cc2)cc1S(=O)(=O)N1CCOCC1`, which “activity, positive = activation” value is on record?
Answer: The value was -1.44% (inactive).

Question: For `COc1ccc(NC(=O)Nc2ccc(Cc3ccncc3)cc2)cc1OC`, which “activity, positive = activation” value is on record?
Answer: Its value is -8.22% (inactive).

Question: Which Potency does the source give for `CCC(=O)Nc1cc(-c2cc3ccccc3oc2=O)ccc1OC` here?
Answer: Its Potency is 1120 nM (active).

Question: For `COC(=O)c1ccccc1NC(=O)c1ccc(-c2ccc(Br)cc2)o1`, which “activity, positive = activation” value is on record?
Answer: Its value is -2.77% (inactive).

Question: For `CC(=O)Nc1nnc(SCC(=O)NCCOc2ccccc2)s1`, which “activity, positive = activation” value is on record?
Answer: Its value is 2.05% (inactive).

Question: With `CCCCn1c(CCNC(=O)c2cccs2)nc2ccccc21` as the molecule, how does the “activity, positive = activation” value read?
Answer: Its value is -12.1% (inactive).

Question: For `CCCOP(=O)(c1ccc(N(C)C)cc1)C(O)c1cccnc1` (configuration not stated), which “activity, positive = activation” value is on record?
Answer: Its value is 0.546% (inactive).

Question: With `Cc1noc(/C=C/N(C)C)c1S(=O)(=O)N1CCCC(C(=O)N2CCCCC2)C1` (configuration not stated) as the molecule, how does the “activity, positive = activation” value read?
Answer: Its value is -1.11% (inactive).

Question: Which Potency does the source give for `COC(=O)c1ccccc1S(=O)(=O)NNC(=O)Nc1ccccc1` here?
Answer: The Potency was 12500 nM (active).

Question: With `CCOC(=O)c1ccc(-c2nnc(-c3ccc(Cl)cc3Cl)o2)cc1` as the molecule, how does the Potency read?
Answer: The Potency was 2500 nM (active).

Question: Which “activity, positive = activation” value does the source give for `COc1ccc2oc(=O)c(C(=O)NC(C)c3ccccc3)cc2c1` (configuration not stated) here?
Answer: Its value is 7.72% (inactive).

Question: With `Cn1c(CCN2CCN(c3ccccc3)CC2)nc2cc(NC(=O)c3ccco3)ccc21` as the molecule, how does the “activity, positive = activation” value read?
Answer: The value was 7.93% (inactive).

Question: Which “activity, positive = activation” value does the source give for `CC(Sc1ncnc2c1cnn2-c1ccccc1)C(=O)Nc1ccc(N2CCOCC2)cc1` (configuration not stated) here?
Answer: The value was 5.76% (inactive).

Question: Which “activity, positive = activation” value does the source give for `Cc1ccc2nc(Nc3ccc(Cl)cc3)c3nncn3c2c1` here?
Answer: Its value is 4.35% (inactive).
